Experimental findings from PubChem BioAssay (NCATS) are described below.

The structures appear in SMILES notation. Inconclusive results are not listed. Values without a mark were called inactive. Active and inactive are the calls of the source. The call rests on the fitted dose curve; in most records, active means well fitted curve in the direction sought with a large enough effect; inconclusive means small, poorly fitted or top-dose-only effect, or another doubt; inactive means no such curve, though single readings can be large; an effect the other way counts as inactive or inconclusive.

Chain of DNA repair nuclease/redox regulator APEX1 (Homo sapiens) (P27695 whole entry, looked up): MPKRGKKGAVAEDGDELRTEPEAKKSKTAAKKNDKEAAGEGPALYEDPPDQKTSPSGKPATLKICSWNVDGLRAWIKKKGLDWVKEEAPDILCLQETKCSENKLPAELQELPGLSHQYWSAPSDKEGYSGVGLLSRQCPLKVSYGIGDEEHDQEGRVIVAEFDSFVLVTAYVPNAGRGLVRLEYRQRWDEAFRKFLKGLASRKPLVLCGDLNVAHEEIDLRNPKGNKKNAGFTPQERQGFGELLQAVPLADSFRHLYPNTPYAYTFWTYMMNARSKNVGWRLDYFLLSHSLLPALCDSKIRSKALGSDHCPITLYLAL

The target of one assay is DNA repair nuclease/redox regulator APEX1 (Homo sapiens) (UniProt P27695). Briefly: qHTS Validation Assay for Inhibitors of the Human Apurinic/apyrimidinic Endonuclease 1 (APE1) (AID 1705;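 further: TAMRA fluorescence gain over two minutes as APE1 cuts a quenched THF abasic duplex; on the % scale 0 is the no-effect control and ±100 the full control effect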). As to conditions: purified APE1 endonuclease activity, fluorescence, titration; series mostly up to 57.1 µM; activity change, negative = inhibition: at the top concentration. A digest of the protocol:
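Activity read as rising fluorescence (598 nm emission, 525 nm excitation) from incision of a TAMRA/BHQ-2 duplex carrying a THF abasic site (50 nM). Compound and enzyme sat 15 min at RT before substrate start; signal change between first and third 60-s reads.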
For orientation: qHTS replaces the single test concentration by a dilution series.
For the molecule `NC(=O)c1cnccn1`, the “activity change, negative = inhibition” value is -3.33%.

Turning to `N[C@@H]1CONC1=O`, the “activity change, negative = inhibition” value is 2.33%.

Take `CCN(CC)CCCC(C)Nc1ccnc2cc(Cl)ccc12` (stereo unspecified): the “activity change, negative = inhibition” value was 3.28%.

Turning to `NC(N)=NC(=O)c1nc(Cl)c(N)nc1N`, the “activity change, negative = inhibition” value was -22.9%.

With `NCCCC(N)(C(=O)O)C(F)F` (stereo unspecified), the “activity change, negative = inhibition” value is -5.98%.

In the case of `O=c1[nH]cnc2[nH]ncc12`, the “activity change, negative = inhibition” value was -1.95%.

For the molecule `NS(=O)(=O)c1cc2c(cc1Cl)NC=NS2(=O)=O`, the “activity change, negative = inhibition” value is 6.08%.

`Nc1nc2c(ncn2COCCO)c(=O)[nH]1`: the “activity change, negative = inhibition” value is 3.64%.

Consider `Nc1ccc(S(=O)(=O)Nc2ccnn2-c2ccccc2)cc1`, for which the “activity change, negative = inhibition” value is 5.51%.

Regarding `CC(C)(C)NCC(O)c1ccc(O)c(CO)c1` (stereo unspecified), the molecule was called inactive.

Consider `O=C1CCC(N2C(=O)c3ccccc3C2=O)C(=O)N1` (stereo unspecified), for which the “activity change, negative = inhibition” value is -11.5%.

With `OC(CN1CCC(Cc2ccc(F)cc2)CC1)c1ccc(Cl)cc1` (stereo unspecified), the “activity change, negative = inhibition” value was -8.46%.

For the molecule `Nc1nc2ccc(OC(F)(F)F)cc2s1`, the “activity change, negative = inhibition” value is 3.61%.

For the molecule `CCOC(=O)N1CCC(=C2c3ccc(Cl)cc3CCc3cccnc32)CC1`, the “activity change, negative = inhibition” value is -13.8%.

Consider `CCCCNc1cc(C(=O)O)cc(S(N)(=O)=O)c1Oc1ccccc1`, for which the “activity change, negative = inhibition” value is 0.513%.

For the molecule `N=c1nc(N2CCCCC2)cc(N)n1O`, the “activity change, negative = inhibition” value was 7.52%.

As to `CC(C[N+](C)(C)C)OC(N)=O` (stereo unspecified), the “activity change, negative = inhibition” value is -0.513%.

`CN1CCN(CCCN2c3ccccc3Sc3ccc(C(F)(F)F)cc32)CC1`: the “activity change, negative = inhibition” value is -6.79%.

Turning to `CC(=O)Oc1ccccc1C(=O)O`, the “activity change, negative = inhibition” value was -3.33%.

On to `CNC[C@H](O)c1cccc(O)c1`, for which the “activity change, negative = inhibition” value was -5.84%.

Turning to `Cc1[nH]c(=O)c(C#N)cc1-c1ccncc1`, the “activity change, negative = inhibition” value was 0.262%.

As for `CCCC(CCC)C(=O)O`, the “activity change, negative = inhibition” value was -3.89%.

System in another assay: not listed separately
The experiment in a line: Counterscreen for APE1 Inhibitors: Fluorescent Dye Displacement Validation Assay (AID 1707).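 Further: plate controls were ThO with dsDNA and no compound for no effect and ThO without dsDNA for full effect.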 As to conditions: fluorescent dye displacement from DNA; series mostly up to 57.1 µM; activity change, negative = inhibition: at the top concentration. A digest of the protocol:
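Compounds are scored by their ability to displace Thiazole Orange (250 nM) from a 50 nM TAMRA-tagged duplex bearing a tetrahydrofuran abasic site. Buffer is 50 mM Tris-HCl pH7.5, 50mM NaCl, 2 mM MgCl2, 0.01% Tween-20.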
Turning to `NC(=O)c1cnccn1`, the “activity change, negative = inhibition” value is 2.48%.

Take `N[C@@H]1CONC1=O`: the “activity change, negative = inhibition” value is -0.426%.

With `CCN(CC)CCCC(C)Nc1ccnc2cc(Cl)ccc12` (stereo unspecified), the “activity change, negative = inhibition” value was -0.395%.

In the case of `NCCCC(N)(C(=O)O)C(F)F` (stereo unspecified), the “activity change, negative = inhibition” value was 1.69%.

As for `O=c1[nH]cnc2[nH]ncc12`, the “activity change, negative = inhibition” value was -0.843%.

Take `NS(=O)(=O)c1cc2c(cc1Cl)NC=NS2(=O)=O`: the “activity change, negative = inhibition” value was -0.0302%.

Turning to `Nc1nc2c(ncn2COCCO)c(=O)[nH]1`, the “activity change, negative = inhibition” value was 0.934%.

Take `Nc1ccc(S(=O)(=O)Nc2ccnn2-c2ccccc2)cc1`: the “activity change, negative = inhibition” value was 4.65%.

Consider `CC(C)(C)NCC(O)c1ccc(O)c(CO)c1` (stereo unspecified), for which the outcome was inactive.

For `O=C1CCC(N2C(=O)c3ccccc3C2=O)C(=O)N1` (stereo unspecified), the “activity change, negative = inhibition” value was 1.38%.

With `OC(CN1CCC(Cc2ccc(F)cc2)CC1)c1ccc(Cl)cc1` (stereo unspecified), the “activity change, negative = inhibition” value is -0.172%.

For `Nc1nc2ccc(OC(F)(F)F)cc2s1`, the “activity change, negative = inhibition” value was -2.21%.

In the case of `CCOC(=O)N1CCC(=C2c3ccc(Cl)cc3CCc3cccnc32)CC1`, the “activity change, negative = inhibition” value was -3.08%.

`CCCCNc1cc(C(=O)O)cc(S(N)(=O)=O)c1Oc1ccccc1`: the “activity change, negative = inhibition” value was 2.04%.

For the molecule `N=c1nc(N2CCCCC2)cc(N)n1O`, the “activity change, negative = inhibition” value is 6.68%.

As for `CC(C[N+](C)(C)C)OC(N)=O` (stereo unspecified), the “activity change, negative = inhibition” value was 0.241%.

On to `CN1CCN(CCCN2c3ccccc3Sc3ccc(C(F)(F)F)cc32)CC1`, for which the “activity change, negative = inhibition” value was 0.787%.

Consider `CC(=O)Oc1ccccc1C(=O)O`, for which the “activity change, negative = inhibition” value is 2.98%.

Regarding `CNC[C@H](O)c1cccc(O)c1`, the “activity change, negative = inhibition” value was 1.34%.

As for `Cc1[nH]c(=O)c(C#N)cc1-c1ccncc1`, the “activity change, negative = inhibition” value was 0.637%.

With `CCCC(CCC)C(=O)O`, the “activity change, negative = inhibition” value was -1.11%.

System in a further assay: not listed separately
The experiment in a line: qHTS for differential inhibitors of proliferation of Plasmodium falciparum line 7G8 (AID 1815).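 Further: parasite growth measured after three days of incubation.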 Further: potency means the concentration at half of the fitted maximal effect.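 On activity change, negative = inhibition: plate controls were vehicle wells for no effect and reference inhibitor wells for full effect.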 The note with it: Plasmodium falciparum 7G8 proliferation inhibition; series mostly up to 28.7 µM; activity change, negative = inhibition: at the top concentration.
Regarding `NC(=O)c1cnccn1`, the “activity change, negative = inhibition” value was -5.2%.

Regarding `N[C@@H]1CONC1=O`, the “activity change, negative = inhibition” value is -22.4%.

In the case of `CCN(CC)CCCC(C)Nc1ccnc2cc(Cl)ccc12` (stereo unspecified), the Potency was 2510 nM (active).

As to `NCCCC(N)(C(=O)O)C(F)F` (stereo unspecified), the “activity change, negative = inhibition” value was 5.72%.

For the molecule `O=c1[nH]cnc2[nH]ncc12`, the “activity change, negative = inhibition” value is 0.0559%.

Turning to `NS(=O)(=O)c1cc2c(cc1Cl)NC=NS2(=O)=O`, the “activity change, negative = inhibition” value is -3.88%.

Regarding `Nc1nc2c(ncn2COCCO)c(=O)[nH]1`, the “activity change, negative = inhibition” value is 2.4%.

For the molecule `Nc1ccc(S(=O)(=O)Nc2ccnn2-c2ccccc2)cc1`, the “activity change, negative = inhibition” value was -8.29%.

In the case of `O=C1CCC(N2C(=O)c3ccccc3C2=O)C(=O)N1` (stereo unspecified), the “activity change, negative = inhibition” value was -8.22%.

In the case of `OC(CN1CCC(Cc2ccc(F)cc2)CC1)c1ccc(Cl)cc1` (stereo unspecified), the Potency is 501 nM (active).

As to `Nc1nc2ccc(OC(F)(F)F)cc2s1`, the “activity change, negative = inhibition” value is -27.9%.

With `CCOC(=O)N1CCC(=C2c3ccc(Cl)cc3CCc3cccnc32)CC1`, the Potency is 2240 nM (active).

As to `CCCCNc1cc(C(=O)O)cc(S(N)(=O)=O)c1Oc1ccccc1`, the “activity change, negative = inhibition” value was 3.06%.

`N=c1nc(N2CCCCC2)cc(N)n1O`: the “activity change, negative = inhibition” value is -1.16%.

On to `CC(C[N+](C)(C)C)OC(N)=O` (stereo unspecified), for which the “activity change, negative = inhibition” value is -28%.

In the case of `CN1CCN(CCCN2c3ccccc3Sc3ccc(C(F)(F)F)cc32)CC1`, the Potency is 3980 nM (active).

In the case of `CC(=O)Oc1ccccc1C(=O)O`, the “activity change, negative = inhibition” value was -4.58%.

On to `CNC[C@H](O)c1cccc(O)c1`, for which the “activity change, negative = inhibition” value is -6.05%.

On to `Cc1[nH]c(=O)c(C#N)cc1-c1ccncc1`, for which the “activity change, negative = inhibition” value is -2.33%.

System in the next assay: not listed separately
Briefly: qHTS for differential inhibitors of proliferation of Plasmodium falciparum line GB4 (AID 1816).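 Further: parasite growth measured after 72 h incubation.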 Further: potency means the concentration at half of the fitted maximal effect.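 On activity change, negative = inhibition: 0% = vehicle DMSO and -100% = reference inhibitor.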 The note with it: Potency: Plasmodium falciparum GB4 proliferation inhibition; series mostly up to 28.7 µM; activity change, negative = inhibition: at the top concentration.
With `NC(=O)c1cnccn1`, the “activity change, negative = inhibition” value is -5.47%.

`N[C@@H]1CONC1=O`: the “activity change, negative = inhibition” value was -28.9%.

For `CCN(CC)CCCC(C)Nc1ccnc2cc(Cl)ccc12` (stereo unspecified), the Potency is 1780 nM (active).

With `NCCCC(N)(C(=O)O)C(F)F` (stereo unspecified), the “activity change, negative = inhibition” value was -14.4%.

`O=c1[nH]cnc2[nH]ncc12`: the “activity change, negative = inhibition” value is -2.98%.

For `NS(=O)(=O)c1cc2c(cc1Cl)NC=NS2(=O)=O`, the “activity change, negative = inhibition” value is -19.4%.

For `Nc1nc2c(ncn2COCCO)c(=O)[nH]1`, the “activity change, negative = inhibition” value is -12.7%.

Turning to `Nc1ccc(S(=O)(=O)Nc2ccnn2-c2ccccc2)cc1`, the “activity change, negative = inhibition” value is -6.44%.

As to `O=C1CCC(N2C(=O)c3ccccc3C2=O)C(=O)N1` (stereo unspecified), the “activity change, negative = inhibition” value was -16.8%.

On to `OC(CN1CCC(Cc2ccc(F)cc2)CC1)c1ccc(Cl)cc1` (stereo unspecified), for which the Potency was 355 nM (active).

Consider `Nc1nc2ccc(OC(F)(F)F)cc2s1`, for which the “activity change, negative = inhibition” value is -25%.

As to `CCOC(=O)N1CCC(=C2c3ccc(Cl)cc3CCc3cccnc32)CC1`, the Potency is 10000 nM (active).

`CCCCNc1cc(C(=O)O)cc(S(N)(=O)=O)c1Oc1ccccc1`: the “activity change, negative = inhibition” value was 0.164%.

As to `N=c1nc(N2CCCCC2)cc(N)n1O`, the “activity change, negative = inhibition” value is -12.2%.

Consider `CC(C[N+](C)(C)C)OC(N)=O` (stereo unspecified), for which the “activity change, negative = inhibition” value was -22.4%.

For the molecule `CN1CCN(CCCN2c3ccccc3Sc3ccc(C(F)(F)F)cc32)CC1`, the Potency is 4470 nM (active).

As to `CC(=O)Oc1ccccc1C(=O)O`, the “activity change, negative = inhibition” value is -1.95%.

As to `CNC[C@H](O)c1cccc(O)c1`, the “activity change, negative = inhibition” value was -1.71%.

As for `Cc1[nH]c(=O)c(C#N)cc1-c1ccncc1`, the “activity change, negative = inhibition” value was -12.7%.
